The values that follow come from PubChem BioAssay (NCI).

Molecules are shown by their SMILES. “And” between values parts separate entries of the source, which are not always exact repeats. Equal values may be shown once. This is part of a sample that, as a whole, favours compounds with a hit. Of some 83,000 tested, about 20% had one in any assay.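 Percent growth is the endpoint: 0 to 100 indicates growth inhibition (40 means 60% inhibition), 0 means no net growth, and negative values indicate cell death.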 Values without a mark were called inactive. The source made the active and inactive calls.

The first experiment concerns SNB-19 CNS. As to the kind of experiment: NCI-60 one-dose screen, 48 h (100 = growth as untreated, 0 = no growth, -100 = all killed). The following applies: 4.75 µM. How it is done:
Growth inhibition of the SNB-19 human tumor cell line is measured as a screen for anti-cancer activity. Cells are grown in 96 well plates and exposed to the test compound for 48 hours. Compounds are tested at a single concentration, which is 10^-5 M for most compounds. The reported endpoint is percent growth (GI% or GIPRCNT), where numbers from 0 - 100% represent growth inhibition, and numbers from -100% - 0 represent cell death. For example, a value of 40 represents 60% growth inhibition. A value of 0 means no net growth occurred over the course of the experiment. A value of -40 indicates 40% of cells at the beginning of the experiment died by the end of the experiment. A value of -100 means all cells are dead at the end of the experiment.
NCI-60 Human Tumor Cell Lines Screen was performed using the standard one-dose NCI protocol, which is described in more detail at https://dtp.cancer.gov/discovery_development/nci-60/default.htm.
Compounds with GIPRCNT values below 10 were considered active. Activity score was based on GIPRCNT using the following formula: […]
Score is 0 for GIPRCNT values of 100 or above, 50 for GIPRCNT values of 0, and 100 for GIPRCNT values of -100.
In the case of `CC(=O)OCC1OC([S-])C(OC(C)=O)C(OC(C)=O)C1OC(C)=O.[Au+].c1ccc(CN2[CH-]N(Cc3ccccc3)C(c3ccccc3)=C2c2ccccc2)cc1`, the growth was -49.9% (active).

The experiment is the same for the next values; noted with them: 10 µM.
Take `O=C(O)CCCc1ccc(N(CCCl)CCCl)cc1`: the growth is 102% and 95.9%.
On the same count and under the same terms, then `CC(=O)OCC1OC([S-])C(OC(C)=O)C(OC(C)=O)C1OC(C)=O.[Au+].c1ccc(CN2[CH-]N(Cc3ccccc3)C(c3ccccc3)=C2c2ccccc2)cc1`, with -80.3% (active).

The same experiment, now with this note: 10 µM unless noted.
In the case of `C[C@@]12CCCc3coc(c31)C(=O)c1cc3c(cc12)C(=O)C1=C(NCCS1(=O)=O)C3=O`, the growth was -68.8% (active).
Same read-out and setting: under `C=CC[PH+](c1ccccc1)c1ccccc1.C=CC[PH+](c1ccccc1)c1ccccc1.[Pt+2].[S-]c1ncccn1.[S-]c1ncccn1` stands 74.9%.
As for `CCCn1cc2c3c(cccc31)[C@H]1C[C@@H](C)CN(C)[C@@H]1C2`, the growth is 91.2%.
On to `Nc1cccnc1`, for which the growth was 109%.
The same measure, in the same setting: under `O=P(O)(Nc1ccccc1)Nc1ccccc1` stands 95.3%; under `CC[C@H](C)[C@H](NC(=O)C12CC(NC)(C1)C2)C(=O)N(C)[C@H](C[C@@H](OC(C)=O)c1nc(C(=O)N[C@@H](Cc2ccccc2)C[C@H](C)C(=O)OC)cs1)C(C)C`, 33.5%.
The same measure, in the same setting: under `O=[N+]([O-])c1ccc(OCc2ccc(S(=O)(=O)F)c(Cl)c2)c(Cl)c1` stands 108%.
Consider `CC1(C)CN=C(NN=C(/C=C/c2ccc(C(F)(F)F)cc2)/C=C/c2ccc(C(F)(F)F)cc2)NC1`, for which the growth was 37.9%.
The same measure, in the same setting: under `CC(C)COC(=O)Cc1ccccc1` stands 109%.
Still for that read-out and setting: then `C/C(=N/OC(=O)N(C)C)c1ccc(Cl)c(Cl)c1`, with 99.4%; and `C[C@]12CCc3sc(Nc4ccc(O)cc4)nc3C1=CC[C@@H]1[C@@H]2CC[C@]2(C)C(=O)CC[C@@H]12`, with 64.6%; and `COc1ccc(N)cc1N`, with 101%.
For the compound `C[C@]12CC[C@H]3[C@@H](C[C@@H]4SC(Nc5cccc(F)c5)=N[C@@]45CC(=O)CC[C@]35C)[C@@H]1CCC2=O`, the growth is 62.8%.
The same measure, in the same setting: under `Cc1nnc([S-])o1.[Au+].c1ccc([PH+](c2ccccc2)c2ccccc2)cc1` stands 29.2%; under `CO[C@H]1[C@H](O[C@@H]2C[C@@H]3C/C=C/C(=O)O[C@@H](CO)C[C@H](O)[C@@H]4C[C@H](C)[C@H](C/C=C\C=C\[C@H](C)C[C@H](C2)O3)O4)O[C@@H](C)[C@H](O)[C@H]1O`, 52.2%; under `O=P1(N(CCCl)CCCl)NCCCO1` (stereo not given), 102%.
In the case of `O=C1c2ccccc2C(=O)N1N1CC1c1ccccc1` (stereo not given), the growth is 104%.
As to `CC1=C([Te]c2ccccc2)C(=O)c2ccccc2C1=O`, the growth was 2.43% (active).
On to `COc1ccc2c(c1)c(-c1nc(-c3c[nH]c4ncccc34)cs1)cn2CCCCN1CCOCC1`, for which the growth was 52.4%.
For `CCC1(CCSC#N)C(=O)NC(=O)NC1=O`, the growth was 101%.
On the same count and under the same terms, then `O=C(O)C(O)c1ccc(Cl)cc1` (stereo not given), with 106% and 108%; and `CNC(=O)O/N=C(\SC)C(=O)N(C)C`, with 106%; and `O=[N+]([O-])c1ccc2scc3c4ccccc4nc-3c2c1`, with 46.7%.
In the case of `CC1OC(=O)C(C(C)C)NC(=O)C(C(C)C)OC(=O)C(C(C)C)NC(=O)C(C)OC(=O)C(C(C)C)NC(=O)C(C(C)C)OC(=O)C(C(C)C)NC(=O)C(C)OC(=O)C(C(C)C)NC(=O)C(C(C)C)OC(=O)C(C(C)C)NC1=O` (stereo not given), the growth is -17% (active).
As for `CCC(Br)(CC)C(=O)NC(N)=O`, the growth is 104%.
Same read-out and setting: then `CC[C@H](C)[C@H](NC(=O)CN(C)C)C(=O)N(C)[C@H](C[C@@H](OC(C)=O)c1nc(C(=O)NC23CC(C(=O)OC)(C2)C3)cs1)C(C)C`, with 41.5%; and `N#CC(C#N)=Cc1cccc(F)c1`, with 100%.
Turning to `CC[C@H](CC[C@@H](C)[C@H]1CC[C@H]2[C@@H]3CC[C@H]4C[C@]5(CC[C@]4(C)[C@H]3CC[C@]12C)OO[C@](C)(C(F)(F)F)O5)C(C)C`, the growth was 90.4%.
Still for that read-out and setting: under `CCN(CC)CCn1c(=O)n(C)c2ccccc21` stands 113%; under `c1ccc2c(c1)sc1ccccc12`, 98.4%; under `CN(C)c1ccc(C=C2C(=O)NC(=O)NC2=O)cc1`, 99.6%.
Turning to `ClCc1ccc(Cl)c(Cl)c1`, the growth was 96.6%.
Regarding `CC12CCC3C4CCC(=O)C=C4CCC3C1CC1CC(=O)OC12` (stereo not given), the growth was 94.6%.
On the same count and under the same terms, under `C[C@]12CCc3sc(Nc4ccc(OC(F)(F)F)cc4)nc3C1=CC[C@@H]1[C@@H]2CC[C@]2(C)C(=O)CC[C@@H]12` stands 56.5%.
With `Nc1nc(=S)nc(N)[nH]1`, the growth was 97.2%.
Still for that read-out and setting: under `CN1CCc2cc3c(cc2C1O)OCO3` (stereo not given) stands 123% and 100%.

The same experiment, now with this note: 75 µM.
As for `O=C(O)CCCc1ccc(N(CCCl)CCCl)cc1`, the growth is 32.9%.
